# Experimental data as given in PubChem BioAssay (EPA / NIEHS).
# Results filed as inconclusive are left out. Calls of active or inactive are those of the source. How the source made its calls, unless noted: active means hit-call score of the fitted dose curve at least 0.9, where 1 is the maximum; inactive means score below 0.9.
# Assays:
# [1] = ACEA_ER_80hr: ACEA Biosciences xCELLigence Real-Time Cell Analysis on Estrogen Receptor Agonism for Proliferation (AID 2282667; active means hit-call score of the fitted dose curve at least 0.9, where 1 is the maximum); details: T47D proliferation, impedance (xCELLigence), 80 h
# In short: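 Estrogen-driven proliferation is captured as electrode impedance in T47D cells 80 h after compound addition. Test articles ran at 8 concentrations, 1:4 dilutions from 100 uM final, in two replicate plates.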
# [2] = ATG_CRE_CIS: Attagene CIS-FACTORIAL HepG2 Assay for human cAMP Responsive Element (CRE) binding protein 3 (AID 2282926); details: HepG2 CRE cis-reporter, Attagene multiplexed mRNA; actives raise or lower the signal
# In short: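 Liver-derived HepG2, transfected with a CRE-containing reporter panel, exposed 24 h; transcript levels sized and quantified by capillary electrophoresis of labelled amplicons; signal changes either way referenced to vehicle.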
# [3] = target: CCAAT/enhancer-binding protein beta (Homo sapiens) (UniProt P17676); test: ATG_C_EBP_CIS: Attagene CIS-FACTORIAL HepG2 Assay for human CCAAT/Enhancer Binding Protein (C/EBP) beta (AID 2282927); details: HepG2 Attagene cis-factorial transcription factor reporter; actives raise or lower the signal
# In short: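 RT-PCR/capillary electrophoresis fluorescence of reporter mRNA, 24 h post-dose, in HepG2 cells carrying transfected cis-promoter reporter units. Bidirectional curve fitting against DMSO baseline captures gain or loss of signal.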
# [4] = ATG_CMV_CIS: Attagene CIS-FACTORIAL HepG2 Assay for human CMV (Internal Marker) (AID 2282928); details: HepG2 CMV promoter reporter, transcription factor profiling; actives raise or lower the signal;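 further: endpoint acts as a background internal control marker rather than a target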
# In short: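 Reporter transcripts from transfected HepG2 cells are isolated after 24 h of chemical dosing, reverse-transcribed and amplified. Fragments labeled with 6-FAM are cut with HpaI and quantified by capillary electrophoresis; DMSO defines baseline.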
# [5] = ATG_DR4_LXR_CIS: Attagene CIS-FACTORIAL HepG2 Assay for human Liver X Receptor (LXR), DR4 submotif (AID 2282929); details: HepG2 Attagene DR4 cis-reporter, mRNA transcription; actives raise or lower the signal
# In short: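 Fluorescence intensity of labelled reporter cDNA fragments, separated by capillary electrophoresis, gives the signal. HepG2 cells bearing cis-regulated reporter constructs were treated 24 h; activity fitted bidirectionally relative to DMSO negative control.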
# [6] = target: Aryl hydrocarbon receptor (Homo sapiens) (UniProt P35869); test: ATG_Ahr_CIS: Attagene CIS-FACTORIAL HepG2 Assay for human Aryl Hydrocarbon Receptor (Ahr) (AID 2282930); details: HepG2 AhR cis-factorial reporter transcription; actives raise or lower the signal
# In short: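 HepG2 cells transiently transfected with cis-element-driven multiplexed reporter transcription units; endogenous transcription factor activity measured as reporter mRNA 24 h after dosing. RT-PCR, 6-FAM labelling, HpaI digestion, capillary electrophoresis; bidirectional fitting versus DMSO baseline.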
# [7] = ATG_BRE_CIS: Attagene CIS-FACTORIAL HepG2 Assay for human Bone Morphogenetic Protein (BMP) Response Element (BRE) (AID 2282933); details: HepG2 BMP response element reporter, Attagene transcription factor profiling; actives raise or lower the signal
# In short: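 Transient MRTU transfection of human HepG2 liver cells; 24 h compound treatment; total RNA isolated, reverse-transcribed, PCR-amplified, 6-FAM labelled, HpaI-cut, capillary electrophoresis. DMSO = negative control/baseline, bidirectional fit.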
# [8] = target: Retinoic acid receptor alpha (Homo sapiens) (UniProt P10276); test: ATG_DR5_RAR_CIS: Attagene CIS-FACTORIAL HepG2 Assay for human Retinoic Acid Receptor Alpha (RARE), DR5 submotif (AID 2282934); details: HepG2 Attagene cis-factorial RARE DR5 reporter, mRNA; actives raise or lower the signal;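 on AC50: reporter responds to endogenous RAR alpha beta and gamma in HepG2 not RARA alone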
# In short: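 HepG2 cells transiently transfected with multiplexed reporter units under cis (DR5 RARE) promoters, so endogenous transcription factor activity is measured. After 24 h compound exposure, reporter mRNA is quantified by RT-PCR with fluorescent labelling and capillary electrophoresis; bidirectional fitting versus DMSO.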
# [9] = target: Transcription factor E2F1 (Homo sapiens) (UniProt Q01094); test: ATG_E2F_CIS: Attagene CIS-FACTORIAL HepG2 Assay for human E2F Transcription Factor 1 (AID 2282935); details: HepG2 Attagene cis-reporter, E2F reporter RNA transcripts; actives raise or lower the signal
# In short: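 In this cis-factorial format, endogenous factor activity drives transfected reporters in HepG2; transcripts collected at 24 h are quantified by fluorescence after RT-PCR and capillary separation.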
# [10] = ATG_M_61_CIS: Attagene CIS-FACTORIAL HepG2 Assay for M61 Transcription Factor (Internal Marker) (AID 2282937); details: HepG2 Attagene CIS-FACTORIAL M61 internal marker reporter; actives raise or lower the signal
# In short: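 Endogenous transcription factor activity in HepG2 is read through transiently transfected cis-element reporter units. After 24 h dosing, RNA undergoes reverse transcription, PCR and primer extension with 6-FAM before capillary electrophoresis; DMSO-referenced bidirectional fit.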
# [11] = ATG_EGR_CIS: Attagene CIS-FACTORIAL HepG2 Assay for human Early Growth Response 1 (EGR1) (AID 2282938); details: HepG2 Attagene CIS-FACTORIAL EGR reporter mRNA; actives raise or lower the signal
# In short: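 Activity is taken as induction or loss of reporter mRNA versus DMSO, fitted bidirectionally. Transcripts from cis-regulated reporter units in transiently transfected HepG2 were measured after 24 h by RT-PCR with capillary electrophoresis.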
# [12] = ATG_M_19_CIS: Attagene CIS-FACTORIAL HepG2 Assay for M19 Transcription Factor (Internal Marker) (AID 2282939); details: HepG2 Attagene CIS-FACTORIAL M19 internal marker reporter; actives raise or lower the signal
# In short: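 Transfect HepG2 with MRTU reporter library → dose chemical, 24 h → isolate total RNA, reverse-transcribe with oligo(dT) → PCR, 6-FAM label, HpaI cut (2 h, 37 C) → capillary electrophoresis. Bidirectional fit vs DMSO.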
# [13] = ATG_ERE_CIS: Attagene CIS-FACTORIAL HepG2 Assay for Estrogen Response Element (ERE) (AID 2282940); details: HepG2 ERE cis-reporter, Attagene RNA transcript; actives raise or lower the signal
# In short: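 Transient MRTU transfection of human HepG2; cis-element promoters; 24 h dosing; total RNA → RT (oligo dT) → PCR → 6-FAM primer extension → HpaI digest → CE fluorescence. Bidirectional fit, DMSO baseline.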
# [14] = ATG_Ets_CIS: Attagene CIS-FACTORIAL HepG2 Assay for human Erythroblast Transformation Specific (ETS) (AID 2282941); details: HepG2 ETS cis-reporter transcription, actives raise or lower the signal
# In short: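 Bidirectional fit versus DMSO of reporter mRNA signal, detected by RT-PCR and capillary electrophoresis in HepG2 cells transiently transfected with cis-element reporters and dosed 24 h.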
# [15] = target: Hepatocyte nuclear factor 3-beta (Homo sapiens) (UniProt Q9Y261); test: ATG_FoxA2_CIS: Attagene CIS-FACTORIAL HepG2 Assay for human Forkhead box A2 (FOXA2) (AID 2282942); details: HepG2 cis-reporter transcription factor activity, 24 h; actives raise or lower the signal
# In short: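 Reporter transcript induction is measured by fluorescence after capillary electrophoresis of RT-PCR products from HepG2 cells exposed 24 h. Cis-regulated reporter units report endogenous factor activity; curves fitted both directions against DMSO.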
# [16] = ATG_FoxO_CIS: Attagene CIS-FACTORIAL HepG2 Assay for human Forkhead box O (FoxO) (AID 2282943); details: HepG2 Attagene cis-reporter, FoxO element, mRNA; actives raise or lower the signal
# In short: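 HepG2 cells transiently transfected with cis-promoter-driven multiple reporter transcription units; 24 h after chemical dosing, reporter mRNA quantified by RT-PCR, fluorescent primer extension, HpaI digestion and capillary electrophoresis. Bidirectional fitting versus DMSO baseline.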
# [17] = ATG_AP_2_CIS: Attagene CIS-FACTORIAL HepG2 Assay for human Activator Protein 2 (AP-2) (AID 2282932); details: HepG2 AP-2 cis-reporter, Attagene transcription factor profiling; actives raise or lower the signal
# In short: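 Assay in transfected HepG2 with promoter-regulated reporters, 24 h incubation after dosing. Signal is reporter mRNA fluorescence (RT-PCR, capillary electrophoresis), analysed for both increases and decreases relative to DMSO controls.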
# [18] = ATG_E_Box_CIS: Attagene CIS-FACTORIAL HepG2 Assay for human Enhancer Box (E-box) (AID 2282936); details: HepG2 E-box cis-reporter transcription, actives raise or lower the signal
# In short: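 Measured 24 h post-dosing in HepG2 cells transfected with multiple cis-regulated reporter units, signal being reporter mRNA induction detected by fluorescent RT-PCR with capillary electrophoresis; gain or loss fitted against DMSO.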
# [19] = ATG_GATA_CIS: Attagene CIS-FACTORIAL HepG2 Assay for human GATA Binding Protein (AID 2282944); details: HepG2 GATA cis-element reporter, Attagene multiplex mRNA; actives raise or lower the signal
# In short: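 Transient MRTU transfection, HepG2, 24 h compound exposure. Total RNA → oligo(dT) RT → PCR → 6-FAM primer extension → HpaI cut → CE. Bidirectional fit vs DMSO.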
# [20] = ATG_AP_1_CIS: Attagene CIS-FACTORIAL HepG2 Assay for human Activator Protein 1 (AP-1) (AID 2282931); details: HepG2 Attagene cis-factorial AP-1 reporter mRNA; actives raise or lower the signal
# In short: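 Multiplexed HepG2 reporter assay, 24 h dosing. mRNA induction detected by RT-PCR plus capillary electrophoresis. Activity fitted in both directions against DMSO.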
# Sequence of Aryl hydrocarbon receptor (Homo sapiens) (P35869 whole entry, looked up): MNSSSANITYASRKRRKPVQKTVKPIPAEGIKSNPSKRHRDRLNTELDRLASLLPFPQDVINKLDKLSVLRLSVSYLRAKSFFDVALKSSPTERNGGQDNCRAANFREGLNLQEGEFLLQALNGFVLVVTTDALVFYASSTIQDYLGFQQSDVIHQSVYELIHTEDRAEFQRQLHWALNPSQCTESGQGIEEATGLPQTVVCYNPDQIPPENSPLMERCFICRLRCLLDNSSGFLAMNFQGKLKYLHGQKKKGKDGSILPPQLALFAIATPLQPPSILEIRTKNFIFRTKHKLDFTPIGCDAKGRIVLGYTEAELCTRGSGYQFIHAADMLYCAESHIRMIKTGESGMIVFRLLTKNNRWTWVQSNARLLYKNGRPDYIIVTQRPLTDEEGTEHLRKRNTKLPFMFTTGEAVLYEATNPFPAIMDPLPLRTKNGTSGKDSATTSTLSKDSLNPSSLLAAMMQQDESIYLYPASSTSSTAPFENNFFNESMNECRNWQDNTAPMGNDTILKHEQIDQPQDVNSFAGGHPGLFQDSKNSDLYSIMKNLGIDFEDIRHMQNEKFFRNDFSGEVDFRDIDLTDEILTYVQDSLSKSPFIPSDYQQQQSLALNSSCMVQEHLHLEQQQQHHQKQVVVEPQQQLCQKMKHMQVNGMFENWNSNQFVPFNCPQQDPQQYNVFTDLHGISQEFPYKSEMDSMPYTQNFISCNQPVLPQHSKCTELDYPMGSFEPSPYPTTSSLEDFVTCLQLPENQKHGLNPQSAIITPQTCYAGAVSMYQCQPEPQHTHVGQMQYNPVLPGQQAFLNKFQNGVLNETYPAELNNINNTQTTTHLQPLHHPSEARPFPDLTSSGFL
# Sequence of Retinoic acid receptor alpha (Homo sapiens) (P10276 whole entry, looked up): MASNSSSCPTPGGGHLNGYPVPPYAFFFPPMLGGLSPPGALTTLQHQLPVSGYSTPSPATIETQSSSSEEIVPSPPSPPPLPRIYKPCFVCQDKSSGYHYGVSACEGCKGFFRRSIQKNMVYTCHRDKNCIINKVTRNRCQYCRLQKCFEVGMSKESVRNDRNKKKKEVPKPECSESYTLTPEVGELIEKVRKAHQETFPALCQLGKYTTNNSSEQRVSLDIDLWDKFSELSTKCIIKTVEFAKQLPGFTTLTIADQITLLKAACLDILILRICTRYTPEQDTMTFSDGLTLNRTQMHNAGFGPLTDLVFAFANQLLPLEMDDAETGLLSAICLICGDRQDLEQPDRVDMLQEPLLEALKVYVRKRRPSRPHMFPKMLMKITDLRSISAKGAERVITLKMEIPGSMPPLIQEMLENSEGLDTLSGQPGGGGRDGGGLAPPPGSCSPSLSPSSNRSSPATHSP
# Sequence of Transcription factor E2F1 (Homo sapiens) (Q01094 whole entry, looked up): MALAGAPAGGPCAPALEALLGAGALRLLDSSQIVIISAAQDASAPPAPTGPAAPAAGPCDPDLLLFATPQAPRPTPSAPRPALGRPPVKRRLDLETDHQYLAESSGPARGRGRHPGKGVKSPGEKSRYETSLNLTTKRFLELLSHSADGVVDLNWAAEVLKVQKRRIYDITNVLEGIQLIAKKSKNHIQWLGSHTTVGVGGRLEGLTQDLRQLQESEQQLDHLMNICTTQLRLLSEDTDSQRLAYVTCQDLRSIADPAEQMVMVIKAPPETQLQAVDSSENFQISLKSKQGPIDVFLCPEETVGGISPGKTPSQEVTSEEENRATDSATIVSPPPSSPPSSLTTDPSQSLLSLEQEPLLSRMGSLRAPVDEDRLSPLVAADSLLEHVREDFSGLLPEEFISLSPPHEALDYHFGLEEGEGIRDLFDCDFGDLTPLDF
# Sequence of Hepatocyte nuclear factor 3-beta (Homo sapiens) (Q9Y261 whole entry, looked up): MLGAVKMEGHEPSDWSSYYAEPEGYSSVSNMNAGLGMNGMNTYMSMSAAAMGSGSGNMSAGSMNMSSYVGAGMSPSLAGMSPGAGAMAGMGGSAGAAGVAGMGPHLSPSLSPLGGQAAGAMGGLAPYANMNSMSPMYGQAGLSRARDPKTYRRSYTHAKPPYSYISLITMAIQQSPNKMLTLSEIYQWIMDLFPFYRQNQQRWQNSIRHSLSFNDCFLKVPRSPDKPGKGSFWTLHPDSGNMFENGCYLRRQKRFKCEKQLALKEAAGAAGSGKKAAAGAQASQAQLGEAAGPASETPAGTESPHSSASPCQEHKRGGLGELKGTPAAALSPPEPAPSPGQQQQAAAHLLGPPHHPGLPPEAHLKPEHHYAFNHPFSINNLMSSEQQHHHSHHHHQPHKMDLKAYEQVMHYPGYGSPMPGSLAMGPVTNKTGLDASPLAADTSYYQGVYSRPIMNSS
# Sequence of CCAAT/enhancer-binding protein beta (Homo sapiens) (P17676 whole entry, looked up): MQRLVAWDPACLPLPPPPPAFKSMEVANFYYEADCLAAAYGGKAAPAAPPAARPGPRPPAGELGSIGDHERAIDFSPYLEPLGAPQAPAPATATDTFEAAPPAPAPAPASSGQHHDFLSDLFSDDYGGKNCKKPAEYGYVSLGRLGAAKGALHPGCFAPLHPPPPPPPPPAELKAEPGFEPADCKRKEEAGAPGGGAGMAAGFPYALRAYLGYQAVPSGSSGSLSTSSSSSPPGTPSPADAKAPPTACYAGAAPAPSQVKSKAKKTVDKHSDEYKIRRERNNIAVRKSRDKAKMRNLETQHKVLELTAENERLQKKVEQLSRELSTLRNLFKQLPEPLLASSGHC
structure (smiles),measurement,setting,value
CCCCCCOc1ccc(N)cc1,outcome,[1],inactive
same,outcome,[2],inactive
same,outcome,[3],inactive
same,AC50,[4],155 µM (active)
same,AC50,[5],159 µM (active)
same,outcome,[6],inactive
same,outcome,[7],inactive
same,outcome,[8],inactive
same,outcome,[9],inactive
same,outcome,[10],inactive
same,outcome,[11],inactive
same,outcome,[12],inactive
same,outcome,[13],inactive
same,outcome,[14],inactive
same,outcome,[15],inactive
same,outcome,[16],inactive
C=CC(=O)NC(C)(C)C,outcome,[1],inactive
same,outcome,[2],inactive
same,outcome,[3],inactive
same,AC50,[4],48.7 µM (active)
same,outcome,[5],inactive
same,outcome,[6],inactive
same,outcome,[17],inactive
same,outcome,[7],inactive
same,AC50,[8],27.2 µM (active)
same,outcome,[9],inactive
same,outcome,[18],inactive
same,outcome,[10],inactive
same,outcome,[11],inactive
same,outcome,[12],inactive
same,outcome,[13],inactive
same,outcome,[14],inactive
same,outcome,[15],inactive
same,outcome,[19],inactive
CC(CC(C)C)=NO,outcome,[1],inactive
same,outcome,[2],inactive
same,outcome,[3],inactive
same,outcome,[4],inactive
same,outcome,[5],inactive
same,outcome,[6],inactive
same,outcome,[20],inactive
same,outcome,[18],inactive
same,outcome,[11],inactive
same,outcome,[12],inactive
same,outcome,[13],inactive
same,outcome,[14],inactive
same,outcome,[15],inactive
same,outcome,[19],inactive
N#Cc1ccc(C2CCCc3cncn32)cc1 (centres undefined),AC50,[1],0.829 µM (active)
same,outcome,[2],inactive
same,outcome,[3],inactive
same,outcome,[4],inactive
same,outcome,[5],inactive
same,outcome,[6],inactive
same,outcome,[17],inactive
same,outcome,[7],inactive
same,outcome,[8],inactive
same,outcome,[9],inactive
same,outcome,[18],inactive
same,outcome,[10],inactive
same,outcome,[11],inactive
same,outcome,[12],inactive
same,AC50,[13],25.4 µM (active)
same,outcome,[15],inactive
same,outcome,[19],inactive
CC(C=O)c1ccccc1 (centres undefined),outcome,[1],inactive
same,outcome,[2],inactive
same,outcome,[3],inactive
same,outcome,[4],inactive
same,outcome,[5],inactive
same,outcome,[6],inactive
same,outcome,[17],inactive
same,outcome,[7],inactive
same,outcome,[8],inactive
same,outcome,[9],inactive
same,outcome,[18],inactive
same,outcome,[10],inactive
same,outcome,[11],inactive
same,outcome,[12],inactive
same,outcome,[13],inactive
same,outcome,[15],inactive
same,outcome,[16],inactive
COC(Cc1ccccc1)OC,outcome,[1],inactive
same,outcome,[2],inactive
same,outcome,[3],inactive
same,outcome,[4],inactive
same,outcome,[5],inactive
same,outcome,[6],inactive
same,outcome,[17],inactive
same,outcome,[7],inactive
same,outcome,[18],inactive
same,outcome,[10],inactive
same,outcome,[11],inactive
same,outcome,[12],inactive
same,outcome,[13],inactive
same,outcome,[15],inactive
same,outcome,[16],inactive
C=CC(=O)OCCCCCCCC(C)C,outcome,[1],inactive
same,AC50,[2],77.2 µM (active)
same,AC50,[3],63.1 µM (active)
same,outcome,[4],inactive
same,AC50,[5],160 µM (active)
same,outcome,[6],inactive
same,outcome,[7],inactive
same,AC50,[8],70.5 µM (active)
same,outcome,[9],inactive
same,AC50,[18],157 µM (active)
same,outcome,[10],inactive
same,outcome,[11],inactive
same,outcome,[12],inactive
same,AC50,[13],100 µM (active)
same,outcome,[14],inactive
same,outcome,[15],inactive
same,outcome,[16],inactive
same,outcome,[19],inactive
CCC(C)N (centres undefined),outcome,[1],inactive
same,outcome,[2],inactive
same,outcome,[3],inactive
same,outcome,[4],inactive
same,outcome,[5],inactive
same,outcome,[6],inactive
same,outcome,[20],inactive
same,outcome,[7],inactive
same,outcome,[9],inactive
same,outcome,[18],inactive
same,outcome,[10],inactive
same,outcome,[11],inactive
same,outcome,[12],inactive
same,outcome,[13],inactive
same,outcome,[14],inactive
same,outcome,[15],inactive
same,outcome,[16],inactive
same,outcome,[19],inactive
CC(C)(C)C1CCC(=O)CC1,outcome,[1],inactive
same,outcome,[2],inactive
same,outcome,[3],inactive
same,outcome,[4],inactive
same,AC50,[5],160 µM (active)
same,outcome,[6],inactive
same,outcome,[17],inactive
same,outcome,[9],inactive
same,outcome,[18],inactive
same,outcome,[10],inactive
same,outcome,[11],inactive
same,outcome,[12],inactive
same,outcome,[13],inactive
same,outcome,[14],inactive
same,outcome,[15],inactive
same,outcome,[19],inactive
